From PubChem BioAssay (NCATS) come the findings set out here.

Test [1] can be described thus: Quantitative High-Throughput drug screen in 47 multiple myeloma cell lines against the NCATS MIPE library collection: H1112_PLB cell viability assay (AID 1918967; further: nearly all actives have a fitted effect of over 30% in size). In outline: (§1)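 Myeloma cell lines, 500 cells per well, exposed to MIPE 4.0 library compounds for 48 h at 37C, 5% CO2. Viability from ATP by CellTiter-Glo luminescence; normalised to DMSO (100%) and media-only (0%) wells.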

A short description of test [2]: Quantitative High-Throughput drug screen in 47 multiple myeloma cell lines against the NCATS MIPE library collection: Karpas25_ECACC cell viability assay (AID 1918968; further: nearly all actives have a fitted effect of over 35% in size). In outline: as §1
Test [3] can be described thus: Quantitative High-Throughput drug screen in 47 multiple myeloma cell lines against the NCATS MIPE library collection: KMS27_JCRB cell viability assay (AID 1918970). Further: nearly all actives have a fitted effect of over 30% in size. The procedure, abridged: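 Luminescent ATP read-out (CellTiter-Glo, 5 min at room temperature) after 48 h compound exposure of 500 KMS27_JCRB cells per well; DMSO wells define full viability and media-only wells zero.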

Test [4] is described as follows: Quantitative High-Throughput drug screen in 47 multiple myeloma cell lines against the NCATS MIPE library collection: KMS12BM_JCRB cell viability assay (AID 1918971). Further: nearly all actives have a fitted effect of over 35% in size. The procedure, abridged: (§2)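 Relative luminescence from CellTiter-Glo served as the viability signal, referenced to DMSO-treated (100%) and cell-free medium (0%) controls. Treatment lasted 48 hours at 37C with 500 cells per well.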

Test [5] in a line: Quantitative High-Throughput drug screen in 47 multiple myeloma cell lines against the NCATS MIPE library collection: KMS12PE_JCRB cell viability assay (AID 1918972). Further: nearly all actives have a fitted effect of over 30% in size. The procedure, abridged: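 We plated 500 myeloma cells per well, pinned in MIPE 4.0 compounds, and incubated for 48 hours at 37C. ATP was then quantified with CellTiter-Glo, with DMSO and media-only wells defining 100% and 0%.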

Test [6] is described as follows: Quantitative High-Throughput drug screen in 47 multiple myeloma cell lines against the NCATS MIPE library collection: KMS26_JCRB cell viability assay (AID 1918975). Further: nearly all actives have a fitted effect of over 45% in size. In outline: as §2
Test [7] is described as follows: Quantitative High-Throughput drug screen in 47 multiple myeloma cell lines against the NCATS MIPE library collection: MOLP8_DSMZ cell viability assay (AID 1918977). Further: nearly all actives have a fitted effect of over 45% in size. In outline:
(§3)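 Plated at 500 cells per well, myeloma lines received MIPE 4.0 compounds by pin tool. Following 48 h culture at 37 °C, CellTiter-Glo luminescence gave viability relative to DMSO and media-only controls.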

Test [8] is described as follows: Quantitative High-Throughput drug screen in 47 multiple myeloma cell lines against the NCATS MIPE library collection: NCIH929_DSMZ cell viability assay (AID 1918978). Further: nearly all actives have a fitted effect of over 35% in size. In outline:
as §3

The nature of test [9]: Quantitative High-Throughput drug screen in 47 multiple myeloma cell lines against the NCATS MIPE library collection: OCIMY1_PLB cell viability assay (AID 1918979). Further: nearly all actives have a fitted effect of over 35% in size. The procedure, abridged: as §3
Test [10] is described as follows: Quantitative High-Throughput drug screen in 47 multiple myeloma cell lines against the NCATS MIPE library collection: MM1S_ATCC cell viability assay (AID 1918980). Further: nearly all actives have a fitted effect of over 45% in size. In outline: as §3
A short description of test [11]: Quantitative High-Throughput drug screen in 47 multiple myeloma cell lines against the NCATS MIPE library collection: MM1R_ATCC cell viability assay (AID 1918981). Further: nearly all actives have a fitted effect of over 35% in size. The procedure, abridged:
as §3

The nature of test [12]: Quantitative High-Throughput drug screen in 47 multiple myeloma cell lines against the NCATS MIPE library collection: LP1_DSMZ cell viability assay (AID 1918982). Further: nearly all actives have a fitted effect of over 35% in size. The procedure, abridged:
as §3

Test [13] in a line: Quantitative High-Throughput drug screen in 47 multiple myeloma cell lines against the NCATS MIPE library collection: KMS28PE_JCRB cell viability assay (AID 1918983). Further: nearly all actives have a fitted effect of over 35% in size. In outline:
as §3

The nature of test [14]: Quantitative High-Throughput drug screen in 47 multiple myeloma cell lines against the NCATS MIPE library collection: KMS34_JCRB cell viability assay (AID 1918985). Further: nearly all actives have a fitted effect of over 40% in size. In outline:
as §3

Test [15] can be described thus: Quantitative High-Throughput drug screen in 47 multiple myeloma cell lines against the NCATS MIPE library collection: KMS20_JCRB cell viability assay (AID 1918973). Further: nearly all actives have a fitted effect of over 45% in size. In outline:
as §1

The nature of test [16]: Quantitative High-Throughput drug screen in 47 multiple myeloma cell lines against the NCATS MIPE library collection: MMM1_PLB cell viability assay (AID 1918976). Further: nearly all actives have a fitted effect of over 35% in size. In outline:
as §3

A short description of test [17]: Quantitative High-Throughput drug screen in 47 multiple myeloma cell lines against the NCATS MIPE library collection: L363_DSMZ cell viability assay (AID 1918984). Further: nearly all actives have a fitted effect of over 40% in size. In outline:
as §3

Test [18] is described as follows: Quantitative High-Throughput drug screen in 47 multiple myeloma cell lines against the NCATS MIPE library collection: OCIMY7_PLB cell viability assay (AID 1918987). Further: nearly all actives have a fitted effect of over 65% in size. The procedure, abridged:
as §3

Test [19] is described as follows: Quantitative High-Throughput drug screen in 47 multiple myeloma cell lines against the NCATS MIPE library collection: OCIMY5_PLB cell viability assay (AID 1918988). Further: nearly all actives have a fitted effect of over 65% in size. In outline:
as §3

Test [20] is described as follows: Quantitative High-Throughput drug screen in 47 multiple myeloma cell lines against the NCATS MIPE library collection: KMS21BM_JCRB cell viability assay (AID 1918974). Conditions: ATP luminescence, 48 h; viability: at 45.8 µM (top of the series). In outline: as §1

Records with an inconclusive call do not appear. Activity calls are given as the source filed them. The call rests on the fitted dose curve; in most records, active means well fitted curve in the direction sought with a large enough effect; inconclusive means small, poorly fitted or top-dose-only effect, or another doubt; inactive means no such curve, though single readings can be large; an effect the other way counts as inactive or inconclusive.
Potency means the concentration at half of the fitted maximal effect.

As to `CCCCS(=N)(=O)CCC(N)C(=O)O` (stereo not given), the Potency result in test [1], in [2], in test [3], in test [4], in test [5] and in test [6] was “inactive” throughout. Moreover, the Potency result in test [7], in test [8], in test [9], in test [10], in [11] and in [12] was “inactive” throughout. Besides, the Potency entry in [13] and in test [14] was “inactive” each time.

Turning to `CS(=O)(=O)c1ccc([C@@H](O)[C@@H](CO)NC(=O)C(Cl)Cl)cc1`, the Potency result in test [1], in test [3], in test [4], in test [6] and in test [9] was “inactive” each time. Besides, the Potency is 16.6 µM (active) in [2], 2.35 µM (active) in [5] and 7.43 µM (active) in [10].

For the molecule `O=C(O)CSCC(=O)NC1CCSC1=O` (stereo not given), the Potency entry in test [1], in test [2], in test [3], in [4], in [5] and in [6] was “inactive” each time. Also, the Potency entry in [8], in test [9], in test [10] and in test [12] was “inactive” in each case.

With `Oc1c(Cl)cc(Cl)c2cccnc12`, the Potency is 11.8 µM (active) in test [1]; 9.35 µM (active) in test [2]; 16.6 µM (active) in test [3]; 4.69 µM (active) in test [4]; 14.8 µM (active) in [5]; 11.8 µM (active) in test [15]. The Potency in test [6] was 14.8 µM (active); in test [16], 16.6 µM (active); in test [7] it was 11.8 µM (active); in [8], 10.5 µM (active); in [9] it was 18.7 µM (active); in [10] it was 7.43 µM (active). In addition, the Potency in test [11] was 11.8 µM (active); in test [12] it was 26.4 µM (active); in test [17], 9.35 µM (active); in test [14], 16.6 µM (active); in test [18], 10.5 µM (active); in test [19], 6.62 µM (active).

Regarding `COc1ccc(-c2ccc3cc(C(=O)O)ccc3c2)cc1C12CC3CC(CC(C3)C1)C2`, the Potency result in test [1], in test [2], in test [3], in [5], in test [6] and in test [8] was “inactive” in each case. Besides, the Potency result in test [9], in test [13], in test [14] and in test [19] was “inactive” each time. Besides, the Potency in test [4] is 2.35 µM (active); in test [16], 2.64 µM (active); in test [10], 5.26 µM (active); in test [11], 7.43 µM (active).

`CCCCc1oc2ccc(NS(C)(=O)=O)cc2c1C(=O)c1ccc(OCCCN(CCCC)CCCC)cc1`: the Potency is 18.7 µM (active) in [1]; 16.6 µM (active) in [2]; 14.8 µM (active) in test [3]; 14.8 µM (active) in test [4]; 9.35 µM (active) in [5]; 9.35 µM (active) in test [15]. The Potency in test [6] was 14.8 µM (active); in [16], 7.43 µM (active); in test [8], 18.7 µM (active); in test [9], 20.9 µM (active); in test [10], 20.9 µM (active); in [11], 14.8 µM (active). The Potency in test [12] is 16.6 µM (active); in test [17], 8.33 µM (active); in test [18], 18.7 µM (active); in [19], 4.69 µM (active).

In the case of `Cc1cc(NS(=O)(=O)c2ccc(N)cc2)no1`, the Potency result in test [1], in [2], in [3], in test [4], in [5] and in test [15] was “inactive” throughout. Besides, the Potency result in test [20], in test [6], in test [7], in test [9], in test [11] and in test [13] was “inactive” in each case. Also, the Potency result in test [17] and in test [14] was “inactive” throughout. Further, the Potency in test [10] is 9.35 µM (active); in test [18], 16.6 µM (active).

For `C[C@@H](NCCCc1cccc(C(F)(F)F)c1)c1cccc2ccccc12`, the Potency entry in [1], in test [2], in test [3], in test [4], in test [15] and in test [6] was “inactive” in each case. The Potency entry in test [8], in test [9], in test [11], in test [12], in test [13] and in test [17] was “inactive” each time. Further, the Potency entry in test [14] and in [19] was “inactive” in each case. Moreover, the Potency in test [5] is 18.7 µM (active).

Turning to `Cc1onc(-c2ccccc2Cl)c1C(=O)N[C@@H]1C(=O)N2[C@@H]1SC(C)(C)[C@@H]2C(=O)O`, the Potency result in test [1], in test [2], in [3], in [4], in test [5] and in [16] was “inactive” throughout. Moreover, the Potency result in test [8], in [9], in test [11], in test [12], in [13] and in test [14] was “inactive” in each case. In addition, in [19], the Potency result is “inactive”. In addition, the Potency in test [10] is 14.8 µM (active).

As for `CCn1cc(C(=O)O)c(=O)c2cc(F)c(N3CCN(C)CC3)cc21`, the Potency entry in test [1], in test [2], in [3], in test [5], in test [6] and in test [7] was “inactive” in each case. For the same molecule, the Potency result in [8], in [11], in test [12], in test [14] and in [19] was “inactive” each time. Moreover, the Potency is 2.64 µM (active) in [4] and 5.26 µM (active) in [17].

As for `COc1ccc2cc3[n+](cc2c1OC)CCc1cc2c(cc1-3)OCO2`, the Potency was 14.8 µM (active) in [1]; 2.64 µM (active) in test [2]; 16.6 µM (active) in test [3]; 6.62 µM (active) in test [4]; 16.6 µM (active) in [5]; 2.64 µM (active) in [20]. Also, the Potency was 5.9 µM (active) in test [6]; 6.62 µM (active) in [16]; 14.8 µM (active) in [7]; 14.8 µM (active) in test [10]; 4.69 µM (active) in test [11]; 4.69 µM (active) in [12]. The Potency in test [13] was 16.6 µM (active); in [17] it was 6.62 µM (active); in [19], 14.8 µM (active).

Regarding `Cc1oc(=O)oc1CN1CCN(c2cc3c(cc2F)c(=O)c(C(=O)O)c2n3C(C)S2)CC1` (stereo not given), the Potency result in test [1], in [2], in test [3], in test [5], in [8] and in test [9] was “inactive” in each case. In addition, the Potency entry in test [11] and in test [18] was “inactive” throughout. In test [4], the Potency was 13.2 µM (active).

As to `COc1ccccc1OCC(O)COC(N)=O` (stereo not given), the Potency entry in test [1], in [2], in test [3], in test [4], in test [5] and in test [6] was “inactive” each time. The Potency entry in test [8], in test [12], in [17] and in [14] was “inactive” throughout.

Take `Cn1c(=O)c2c(ncn2CC(O)CO)n(C)c1=O` (stereo not given): the Potency entry in test [1], in test [2], in [3], in test [4], in test [5] and in test [15] was “inactive” throughout. Besides, the Potency result in test [6], in test [16], in test [7], in test [8], in test [9] and in [10] was “inactive” in each case. Also, the Potency result in test [11], in [12], in [13], in [14] and in test [19] was “inactive” in each case. Besides, the Potency in [17] was 5.26 µM (active).
